BAZ2B inh: BAZ2B (human) inhibition | Q9UIF8 | AlphaScreen BAZ2B-H3K14Ac peptide displacement | Potency, µM (titrated, usually from 114 µM), for inactives: top-dose activity change, negative = inhibition, most hits filed as inhibitors | actives 4.4% (n = 360,000); further: on the % scale 0 is the no-effect control and ±100 the full control effect; nearly all actives have a fitted effect of over 60% in size
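Compounds, titrated to a top concentration of 110 uM, were incubated 30 min at room temperature with preformed BAZ2B/acetyl-K14 H3 peptide complex (50 nM each). Proximity signal was measured by AlphaScreen after 20 min with beads.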
HP1b binding inh: inhibitors of HP1-beta chromodomain binding to methylated histone tails. AID 540317. Potency, µM (highest dose often 114 µM), for inactives: at the top dose activity change, negative = inhibition, hits mostly inhibitors. AlphaScreen HP1-beta / biotin-H3K9me3 peptide binding. actives 0.56% (n = 390,000); further: nearly all actives have a fitted effect of over 70% in size
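Compound inhibition of the preformed complex between 50 nM HP1-beta and 50 nM biotinylated H3K9me3 peptide was read by AlphaScreen. Buffer was PBS pH 7.4 with 0.01% Tween-20. Incubations ran 30 min at room temperature, with 10 ug/mL donor/acceptor beads.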
G9a inh: G9a (human) methyltransferase inhibition | actives 8.8% (n = 350,000) | Potency, µM (top dose mostly 102 µM), for inactives: at the top dose activity, negative = inhibition, actives largely listed as inhibitors | Q96KQ7 | G9a H3K9 monomethylation, AlphaScreen, 2 h; further: on the % scale 0 is the no-effect control and ±100 the full control effect; nearly all actives have a fitted effect of over 75% in size
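Enzyme 20 nM + cpd, 15 min RT; add b-H3K9 pep 500 nM / SAM 20 uM; 2 h RT; anti-H3K9me1 Ab 0.5 ug/mL + SA donor / anti-rabbit acceptor beads 20 ug/mL each, 10 min; AlphaScreen read.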
JMJD2A Tudor inh: inhibitors of human JMJD2A Tudor domain; O75164; AlphaScreen JMJD2A-Tudor / H3K4me3 peptide binding; Potency, µM (series often up to 114 µM), for the others: at the highest dose activity change, negative = inhibition, usual class: inhibitors; actives 4.4% (n = 390,000); further: on the % scale 0 is the no-effect control and ±100 the full control effect; nearly all actives have a fitted effect of over 50% in size
GLS inh: inhibitors of human glutaminase (GLS); AID 624170; actives 0.21% (n = 410,000); Potency, µM (highest dose often 45.5 µM), without a hit: at the top dose activity change, negative = inhibition, actives largely listed as inhibitors; GLS enzymatic activity, qHTS titration; O94925; further: on the % scale 0 is the no-effect control and ±100 the full control effect
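hKGA; 45 mM KH2PO4 pH 8.2 + 0.02% Tween-20; cpd via pin tool; 1 mM Gln soln; GluOx/HRP/Amplex Red; RT 30 min; fluor. t0 & final.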
Active calls of the source: *; ? = inconclusive; · = no result given; [ ] = remark or other dose. Hits are enriched below; roughly 10% of the tested compounds scored in any of these assays. The call rests on the fitted dose curve; in most records, active means well fitted curve in the direction sought with a large enough effect; inconclusive means small, poorly fitted or top-dose-only effect, or another doubt; inactive means no such curve, though single readings can be large; an effect the other way counts as inactive or inconclusive. Potency means the concentration at half of the fitted maximal effect.

SMILES	BAZ2B inh	HP1b binding inh	G9a inh	JMJD2A Tudor inh	GLS inh
Nc1cc(N)cc(-c2nc3ccccc3[nH]2)c1	45µM*	-36%	22µM*	?	2%
FC(F)(F)Oc1ccc(NC(=S)NCCCN2CCOCC2)cc1	-19%	-1%	50µM*	-14%	1%
NS(=O)(=O)c1ccc(NC(=O)CN2CCCc3ccccc32)cc1	-26%	9%	28µM*	-20%	-10%
O=C(NN=C1c2ccccc2-c2ccccc21)c1ccccc1	28µM*	35%	10µM*	-30%	6%
CCOc1ccc(NC(=O)NC(C)c2ccc3c(c2)OCO3)cc1 (stereo unspecified)	-37%	48%	20%	-16%	-4%
O=C(Oc1c(Cl)cc(Cl)c2cccnc12)c1ccco1	?	23%	?	89µM*	28%
COc1ccc(Nc2nc(NC(C)(C)C)nc(N3CCCC3)n2)c(OC)c1	35µM*	?	40µM*	28µM*	9%
Cc1ccc(Nc2nnc(SCC(=O)NCCN3C(=O)CSC3=O)s2)cc1C	4%	23%	28µM*	-8%	1%
CCCCNc1nc2ccccc2c2nc(-c3ccccc3)nn12	79%	122%	116%[59 µM]	95%	2%
CC1CCCCC1NC(=S)NC(=O)c1cccs1 (stereo unspecified)	?	?	-2%[59 µM]	?	-2%
COc1cccc(NC(=O)c2oc3ccccc3c2NC(=O)C2CCCCC2)c1	-17%	28%	?	0%	0%
COc1cccc(S(=O)(=O)NCc2ccc(C(=O)N3CCN(Cc4ccccc4)CC3)cc2)c1	-39%	17%	·	-29%	3%
CCc1ccc(/C(C)=N/NC(=O)CNC(=O)/C=C/c2ccco2)cc1	·	22µM*	·	22µM*	0%
COc1ccc(/C=C/C(=O)NCC2COc3ccccc3O2)cc1OC (stereo unspecified)	-4%	28%	5%	-6%	2%
Clc1ccc(CNc2nc3ccccc3c3nc(-c4cccnc4)nn23)cc1	4%	14%	7%[59 µM]	-6%	-10%
CC(=O)Nc1ccc(S(=O)(=O)NCC(=O)OCC(=O)N2CC(C)OC(C)C2)cc1 (stereo unspecified)	·	27%	·	13%	0%
O=C(Cn1nc(Cl)nc1Cl)c1ccc([N+](=O)[O-])cc1	-6%	24%	6%	-15%	1%
Cc1nn(C)cc1/C=N\NC(=O)c1ccc2c(c1)c(C)c(C)n2Cc1ccccc1	45µM*	-28%	20%[12.7 µM]	56µM*	-3%
CC(C)c1ccc(C(N)=S)cc1	?	-6%	50µM*	-9%	2%
O=[N+]([O-])c1cnc2nc(-c3ccncc3)nn2c1O	-16%	20%	16%	-21%	0%
CC(C)C[C@@H](CNCC(=O)[C@H](Cc1ccccc1)NC(=O)c1[nH]cnc1C(=O)N[C@H](CN)CC(C)C)NC(=O)c1nc[nH]c1C(=O)N[C@@H](CC(=O)O)C(=O)O	·	37%	·	28µM*	13µM*
COc1ccc2noc3c2c1C(=O)c1ccccc1-3	·	-14%	·	?	-13%
COc1cccc(-c2nnc3sc(CN4CCCCC4)cn23)c1	-38%	19%[57 µM]	13µM*	-7%	-3%
CSc1nc2c(c(=O)[nH]c(=O)n2C)n1CCCc1ccccc1	-2%	31%	71µM*	-5%	14%
O=C1CC(N2CCN(c3ccccc3F)CC2)C(=O)N1c1ccc(F)cc1 (stereo unspecified)	·	39%	·	-18%	9%
SMILES	BAZ2B inh	HP1b binding inh	G9a inh	JMJD2A Tudor inh	GLS inh
COc1ccc(CSc2nnc(N)s2)cc1F	-26%	40%	45µM*	-24%	-4%
COc1ccc(/C=N/NC2=NCCCCC2)c(OC)c1	-17%	27%	11µM*	-11%	-20%
O=c1[nH]c(/C=C\c2cccnc2)c([N+](=O)[O-])c(=O)[nH]1	-1%	-22%	-26%	-72%	3%
COc1ccc2[nH]c3ccccc3c2c1	-36%	7%	-36%	-18%	15%
Oc1cccc2c(NC(=S)Nc3ccc(OC(F)F)cc3)cccc12	45µM*	?	45µM*	?	0%
Cc1ccc(-c2n[nH]c(=S)n2/N=C/c2c(C)nn(-c3ccccc3)c2C)cc1	-25%	10%	10µM*	79µM*	-1%
COc1cccc(OCCCCN2CC(C)OC(C)C2)c1 (stereo unspecified)	?	?	10µM*	6.3µM*	-5%
CC(SC1=NS(=O)(=O)c2ccccc21)C(=O)O (stereo unspecified)	·	?	·	28µM*	·

Source: PubChem
